Results reported in PubChem BioAssay AID1259374 (The Scripps Research Institute Molecular Screening Center, 2018).
The whole screen tested about 650,000 compounds, of which about 5,900 (0.91%) were called active. Rule as the data show it: active = inhibition above about 50%; inactive = the rest. The full list was thinned out, with actives kept by preference.

target: Microphthalmia-associated transcription factor (Homo sapiens) (UniProt O75030); experiment: MITF inhibitors, primary screen, biochemical, AlphaScreen, human (AID 1259374); conditions: AlphaScreen MITF homodimerization, bead proximity signal; at 2.6 µM; active compounds read high;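 also: 0% = vehicle wells with protein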
Sequence (O75030 whole entry, looked up): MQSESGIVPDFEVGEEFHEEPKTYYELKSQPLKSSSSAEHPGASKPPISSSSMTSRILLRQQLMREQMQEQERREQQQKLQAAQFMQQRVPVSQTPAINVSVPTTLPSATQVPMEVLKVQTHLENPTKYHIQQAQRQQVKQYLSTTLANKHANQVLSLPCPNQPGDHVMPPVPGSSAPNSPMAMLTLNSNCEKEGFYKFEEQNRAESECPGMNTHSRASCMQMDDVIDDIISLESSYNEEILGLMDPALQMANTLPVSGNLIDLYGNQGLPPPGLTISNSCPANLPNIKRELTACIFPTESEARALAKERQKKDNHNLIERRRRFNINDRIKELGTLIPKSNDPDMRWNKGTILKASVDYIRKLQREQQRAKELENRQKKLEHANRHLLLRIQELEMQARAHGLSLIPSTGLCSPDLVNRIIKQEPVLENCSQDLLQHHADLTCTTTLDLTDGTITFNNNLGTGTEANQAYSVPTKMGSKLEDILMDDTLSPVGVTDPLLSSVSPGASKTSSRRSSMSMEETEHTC

Row | Compound | inhibition
1 | OCCOCCN1CCN(Cc2ccc(Cl)cc2)CC1 | 82.7% (active)
2 | Cn1c(C(=O)O)c(CC(=O)NCc2ccc(F)cc2)c2ccccc21 | 63.1% (active)
3 | COCCCN1C(=O)c2cccc3c(C(=O)c4ccccc4)ccc(c23)C1=O | 64.3% (active)
4 | CN(CCc1ccccn1)Cc1cccnc1 | 73.8% (active)
5 | C1=CC2CC1CC2CN1CCN(Cc2c[nH]c3ccccc23)CC1 (configuration not stated) | 64.4% (active)
6 | CCN1CCN(CCCCOc2ccccc2F)CC1 | 63.7% (active)
7 | Nc1nc(NCCO)cc(Nc2ccc(C(F)(F)F)cc2)n1 | -1.49% (inactive)
8 | N#Cc1c(-n2ncnc2-c2ccccc2)sc2c1CCCC2 | -14.9% (inactive)
9 | Cc1cc(NC(=O)Cn2cnc3c2c(=O)n(C)c(=O)n3C)no1 | 18% (inactive)
10 | CC(NC(=O)Cn1c(C2CC2)nc2ccccc21)C1CC2CCC1C2 (configuration not stated) | 5% (inactive)
11 | Cc1cccc(N2C(=O)NC(=O)/C(=C\c3ccc(C)o3)C2=O)c1 | 2.19% (inactive)
12 | Cc1ccc2nc3sc(C(=O)N4CC(=O)Nc5ccccc54)c(N)c3cc2c1 | -4.39% (inactive)
13 | COc1ccc(-c2noc(=O)n2CC(=O)N(c2ccccc2)c2ccccc2)cc1 | 2.22% (inactive)
14 | O=C(Nc1nccs1)C(c1ccccc1)c1ccccc1 | -0.78% (inactive)
15 | Cc1ccc(N(C2C=CS(=O)(=O)C2)S(=O)(=O)c2ccc(Br)cc2)cc1 (configuration not stated) | 19.4% (inactive)
16 | COCCCN1C(=O)c2cccc3cccc(c23)C1=O | 1.36% (inactive)
17 | Cc1cc(N2CCOCC2)ccc1/C=C1\C(=O)NC(=S)N(c2ccccc2)C1=O | -14.9% (inactive)
18 | CCOC(=O)c1ccc(N2CCN(c3ccc(F)cc3)CC2)c(NC(=O)Nc2ccc(OC)cc2OC)c1 | -1.5% (inactive)
19 | COc1cc(CN2CCN(c3ccccc3OC)CC2)cc(OC)c1 | 10.9% (inactive)
20 | CCCCC(=O)NC(c1ccc(OC)cc1)c1cc([N+](=O)[O-])c2cccnc2c1O (configuration not stated) | 18.8% (inactive)
21 | Cc1ccc2c(c1)-c1c(cnn1CC(=O)NCc1ccccn1)CO2 | -4% (inactive)
22 | O=C(O)c1ccc(/C=N/Nc2ccc3ccccc3n2)cc1 | 10.5% (inactive)
23 | COc1ccccc1CNC(=O)c1ccccc1Br | 7.79% (inactive)

Row | Compound | inhibition
24 | CCCN1CCC(N2CCN(c3cccc(Cl)c3)CC2)CC1 | 15% (inactive)
25 | NC(=O)C1CCCN(Cc2cccc(Cl)c2)C1 (configuration not stated) | 31.1% (inactive)
26 | O=C(COc1ccccc1)Nc1ccc(N2CCC(NCCc3cccs3)CC2)cc1 | 8.32% (inactive)
27 | CC1CN(CCOc2ccccc2[N+](=O)[O-])CC(C)O1 (configuration not stated) | 50.7% (active)
28 | O=C(c1cnn2c(C(F)(F)F)cc(-c3ccco3)nc12)N1CCN(C(c2ccccc2)c2ccccc2)CC1 | -6.87% (inactive)
29 | CC(C)(C)c1ccc(OCC(=O)OCC(=O)Nc2sc3c(c2C(N)=O)CCC3)cc1 | 0.98% (inactive)
30 | CCN1CCN(CC(=O)Nc2ccc(N(CC)CC)cc2C)CC1 | 70.1% (active)
31 | C=CCn1c(SCC(=O)Nc2nc3ccccc3s2)nc(O)cc1=O | 67% (active)
32 | CC(Oc1cccc(Cl)c1)C(=O)Nc1ccccc1C(=O)N1CCN(Cc2ccccc2)CC1 (configuration not stated) | 4.29% (inactive)
33 | O=C1CCCN1CCCNc1ccnc(Nc2nccc3ccccc23)n1 | -1.07% (inactive)
34 | Cn1c(CC(=O)NNC(=O)CNC(=O)c2ccc(Br)cc2)nc2ccccc21 | 8.22% (inactive)
35 | COc1cc(OC)c(OC)cc1CN1CCN(c2ccccc2F)CC1 | 24.1% (inactive)
36 | COc1cccc(OC)c1C(=O)Nc1ccc(Cl)cn1 | -14.5% (inactive)
37 | CN(c1ccccc1)C(C(=O)Nc1ccc2c(c1)OCCO2)c1ccccc1 (configuration not stated) | 17.5% (inactive)
38 | COc1cccc(N2C(=O)CC(N3CCN(C)CC3)C2=O)c1 (configuration not stated) | 5.95% (inactive)
39 | O=C(OCCN=C1NS(=O)(=O)c2ccccc21)c1ccc([N+](=O)[O-])cc1 | -14% (inactive)
40 | CC(C)CC(C(=O)O)N1C(=O)c2ccccc2C1=O (configuration not stated) | 6.74% (inactive)
41 | CC(C)CO/N=C1\C[C@@H](O)[C@@H](O)[C@@H]2[C@@H]3C(=O)N([C@@H](C)c4ccccc4)C(=O)[C@@H]3CC[C@@H]12 | 114% (active)
42 | O=C(Nc1cccc(Br)c1)N1CCC(CN2CCCC2)CC1 | 5.45% (inactive)
43 | COCCn1nnnc1C(C)N(CCCO)Cc1cc2cc(C)ccc2[nH]c1=O (configuration not stated) | -3.49% (inactive)
44 | COc1ccc2nc(N3CCN(CCNC(=O)c4ccco4)CC3)sc2c1 | -9.88% (inactive)
45 | CC(=O)N1CCN(Cc2ccc3c(c2)CN(C(=O)c2cccc(N(C)C)c2)CCO3)CC1 | 1.41% (inactive)
46 | CCOC(=O)c1c(NC(=O)COc2ccc(C)cc2Br)sc2c1CCC(C)C2 (configuration not stated) | 14.2% (inactive)

Row | Compound | inhibition
47 | Oc1c(C(c2ccccc2Cl)N2CCOCC2)sc2nc(-c3ccco3)nn12 (configuration not stated) | 11.9% (inactive)
48 | CN1CCN(CCOCCOc2ccccc2Cl)CC1 | 53.8% (active)
49 | Cc1ccc(NC(=O)C2C3C=CC4(O3)C2C(=O)N(C2CCCCCCC2)C4C(=O)NC2CCCCC2)cc1Cl (configuration not stated) | -0.34% (inactive)
50 | C=CCOc1ccc(C2Nc3ccccc3-c3nnc(SC)nc3O2)cc1 (configuration not stated) | 3.95% (inactive)
51 | C=CCNCCOCCOc1cc(C)ccc1C(C)(C)C | 65.6% (active)
52 | Cc1c(C(=O)c2ccccc2)oc2ccc(NC(=O)C(C)C)cc12 | -6.05% (inactive)
53 | CCN(Cc1ccccc1)Cc1cc(OC)c(OC)c(OC)c1 | 5.59% (inactive)
54 | CN(C)/N=C/C=C1\CCC/C(=C\C=N\N(C)C)C1=O | 17.4% (inactive)
55 | Cn1c(=NC(=O)COc2ccccc2)sc2cc(S(C)(=O)=O)ccc21 | 52.2% (active)
56 | COc1cc(Br)c(/C=C2/NC(=O)N(c3cccc(Cl)c3)C2=O)cc1OC | -4.06% (inactive)
57 | O=c1[nH]nc(SCc2cn3cc(Cl)ccc3n2)c(=O)[nH]1 | -5.72% (inactive)
58 | COc1ccc(NC(=O)c2cc(C3CC3)on2)cc1 | -14% (inactive)
59 | CCCC(=O)N=c1sc2cc(S(C)(=O)=O)ccc2n1C | 19% (inactive)
60 | COc1ccc(C(=O)Nc2ccc3scnc3c2)cc1 | -2.75% (inactive)
61 | CC(C)Nc1cc(N2CCN(c3ncccn3)CC2)c2noc3c2c1C(=O)c1ccccc1-3 | 5.09% (inactive)
62 | COc1ccc(Nc2cc(N3CCN(c4ncccn4)CC3)c3noc4c3c2C(=O)c2ccccc2-4)cc1 | 0.37% (inactive)
63 | O=C(CN1CCN(CC(=O)c2ccco2)CC1)Nc1ccc(Cl)c(Cl)c1 | 65.2% (active)
64 | Cc1cc(C)c(NS(=O)(=O)c2ccc3c(c2)n(C)c(=O)c(=O)n3C)c(C)c1 | 4.25% (inactive)
65 | O=C(c1ccccc1)N1CCN(C2CCCC2)CC1 | 52.8% (active)
66 | COCCNc1cc(-c2ccc(F)cc2)nc(C)n1 | 14.6% (inactive)
67 | CCc1ccccc1OCCCN1CCOCC1 | 38.5% (inactive)
68 | O=C1NC(=S)N(Cc2ccco2)C(=O)/C1=C\c1ccc(N2CCOCC2)cc1 | 75.1% (active)
69 | Cc1ccc(C)c(NCN2C(=O)CSC2=O)c1 | 17.9% (inactive)

Row | Compound | inhibition
70 | CCNc1nc(NC(C)C)nc(OCCOC(C)=O)n1 | -3.21% (inactive)
71 | CCOC(=O)C1C2C=CC3(CN(c4ccc(C)cc4)C(=O)C13)O2 (configuration not stated) | 0.13% (inactive)
72 | O=C(O)CCCCCNC(=O)/C(=C\c1ccco1)NC(=O)c1ccccc1 | 52.3% (active)
73 | CCCCOc1ccc(OC(=O)c2ccc(-c3ccc(CC)cn3)cc2)cc1 | -0.56% (inactive)
74 | O=C(COc1ccc(Cl)cc1)N/N=C/c1ccc([N+](=O)[O-])c(O)c1 | -8.51% (inactive)
75 | CCN1CCN(CCCOc2ccc(C(C)=O)cc2OC)CC1 | 77.9% (active)
76 | CN(C)CCNC(=O)c1ccc(-c2cnc3c(NCc4ccc(F)cc4)nccn23)cc1 | -23.3% (inactive)
77 | CCOCCOC(=O)C1=C(C)NC(=O)NC1c1ccccc1 (configuration not stated) | 2.55% (inactive)
78 | COc1ccc(CN2CCN(Cc3cc(OC)c(OC)c(OC)c3)CC2)cc1 | 70.5% (active)
79 | Cc1ccc(C2/C(=C(/O)c3ccc(Cl)cc3)C(=O)C(=O)N2CCN(C)C)cc1 (configuration not stated) | -18.6% (inactive)
80 | COc1ccc2c(c1)CC(C(=O)Nc1ccc(-c3cn[nH]c3)cc1C(=O)NCc1ccccc1)CO2 (configuration not stated) | 24.1% (inactive)
81 | COC(=O)C1=C(O)/C(=C\c2cccc(O)c2)N=C1C | 58% (active)
82 | COc1cccc(C2C(C(=O)OC(C)C)=C(C)NC3=C2C(=O)CC(c2ccc(Cl)cc2)C3)c1OC (configuration not stated) | -2.22% (inactive)
83 | O=C(Nc1nc2ccccc2n1CCOc1ccc(F)cc1)c1ccc(Cl)cc1 | -6.19% (inactive)
84 | Cc1cc(C)n2c(SCc3nc4sc(C)c(C)c4c(=O)[nH]3)nnc2n1 | 7.98% (inactive)
85 | CCN1CCN(Cc2c(O)ccc3cc(-c4ccccc4)c(=O)oc23)CC1 | 2.19% (inactive)
86 | Cc1ccc(Cl)c2sc(=NC(=O)CN3C(=O)c4ccccc4C3=O)n(C)c12 | 14.4% (inactive)
87 | CCNc1nc(OC)cc(OC)n1 | -5.7% (inactive)
88 | CSc1cccc(NC(=O)C2C3C=CC4(O3)C2C(=O)N(C2CCCC(C)C2C)C4C(=O)NC2CCCCC2)c1 (configuration not stated) | -2.61% (inactive)
89 | O=c1nc(/C=C/c2cc(Cl)cc(Cl)c2OCc2ccccc2F)cc(C(F)(F)F)[nH]1 | -1.22% (inactive)
90 | COc1cc(Nc2ncnc3c2nc(N2CCN(Cc4ccc5c(c4)OCO5)CC2)n3C(C)C)cc(OC)c1OC | 5.48% (inactive)
91 | CN(C)c1ccc(C2/C(=C(/O)c3ccccc3)C(=O)C(=O)N2CCO)cc1 (configuration not stated) | -0.75% (inactive)
92 | O=S(=O)(NCc1cccnc1)c1ccc(-n2cnnn2)cc1 | -8.13% (inactive)
